Records with an inconclusive call do not appear. Entries that show only a call come without a potency. Active and inactive are the calls of the source. Unless noted, the call rests on the fitted dose curve; in most records, active means well fitted curve in the direction sought with a large enough effect; inconclusive means small, poorly fitted or top-dose-only effect, or another doubt; inactive means no such curve, though single readings can be large; an effect the other way counts as inactive or inconclusive.
Experiments:
[1] = molecular target: Cytochrome P450 1A2 (Homo sapiens) (UniProt P05177); assay: p450-cyp1a2 (AID 410; calls by dose curve; further: potency means the concentration at half of the fitted maximal effect)
Cytochrome P450 1A2 (Homo sapiens), sequence (P05177 whole entry, looked up): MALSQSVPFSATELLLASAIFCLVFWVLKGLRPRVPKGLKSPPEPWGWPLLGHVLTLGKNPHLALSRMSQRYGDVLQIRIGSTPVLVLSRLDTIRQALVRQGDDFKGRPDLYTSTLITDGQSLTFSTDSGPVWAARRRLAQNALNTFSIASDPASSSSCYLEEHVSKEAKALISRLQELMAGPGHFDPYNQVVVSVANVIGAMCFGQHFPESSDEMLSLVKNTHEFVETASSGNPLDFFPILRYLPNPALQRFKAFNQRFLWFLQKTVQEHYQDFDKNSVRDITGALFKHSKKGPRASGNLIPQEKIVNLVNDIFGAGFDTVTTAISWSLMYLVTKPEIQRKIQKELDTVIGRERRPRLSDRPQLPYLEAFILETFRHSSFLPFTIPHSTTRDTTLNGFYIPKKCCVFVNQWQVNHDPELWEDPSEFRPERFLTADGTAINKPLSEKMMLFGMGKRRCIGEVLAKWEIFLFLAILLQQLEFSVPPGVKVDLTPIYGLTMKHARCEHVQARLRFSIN
Method in brief: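 O-Demethylation of luciferin 6' methyl ether by human CYP1A2 is monitored as luciferase luminescence. Substrate sits at Km (100uM); enzyme is 20nM. Values are scaled to 57 uM furafylline as maximal inhibition.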

[2] = molecular target: Glucocorticoid receptor (Homo sapiens) (UniProt P04150); assay: GR-GFP Redistribution (AID 450;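 active means compounds whose dose series gives a full or clear partial fitted curve of increased nuclear translocation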; further: potency means the concentration at half of the fitted maximal effect); details: U2OS GR-GFP nuclear translocation, laser cytometry, 2 h
Glucocorticoid receptor (Homo sapiens), sequence (P04150 whole entry, looked up, the tested form may be a part): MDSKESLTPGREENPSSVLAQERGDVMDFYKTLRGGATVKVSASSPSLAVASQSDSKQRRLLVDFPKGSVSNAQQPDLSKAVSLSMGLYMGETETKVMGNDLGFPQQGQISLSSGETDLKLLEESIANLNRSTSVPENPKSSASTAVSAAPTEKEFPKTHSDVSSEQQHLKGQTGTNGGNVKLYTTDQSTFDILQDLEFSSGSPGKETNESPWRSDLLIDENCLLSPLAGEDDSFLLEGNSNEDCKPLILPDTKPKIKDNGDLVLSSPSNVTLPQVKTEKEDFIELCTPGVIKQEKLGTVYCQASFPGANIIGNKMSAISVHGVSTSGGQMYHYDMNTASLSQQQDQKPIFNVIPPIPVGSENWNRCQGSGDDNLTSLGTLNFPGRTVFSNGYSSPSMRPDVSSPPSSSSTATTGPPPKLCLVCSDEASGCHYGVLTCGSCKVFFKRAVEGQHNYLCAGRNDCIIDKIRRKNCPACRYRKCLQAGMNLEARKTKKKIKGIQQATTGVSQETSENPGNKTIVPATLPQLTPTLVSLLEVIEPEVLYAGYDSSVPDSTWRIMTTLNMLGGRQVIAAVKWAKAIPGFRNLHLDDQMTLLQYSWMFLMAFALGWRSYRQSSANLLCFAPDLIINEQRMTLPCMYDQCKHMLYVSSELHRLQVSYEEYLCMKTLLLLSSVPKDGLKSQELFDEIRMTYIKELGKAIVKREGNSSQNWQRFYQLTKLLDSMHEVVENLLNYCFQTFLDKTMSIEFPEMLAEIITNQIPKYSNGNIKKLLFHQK

[3] = molecular target: Glucocorticoid receptor (Homo sapiens) (UniProt P04150); assay: GR-EFC Redistribution (AID 451; calls by dose curve; further: potency means the concentration at half of the fitted maximal effect); details: CHO-K1 GR-EFC translocation, beta-gal luminescence, 2 h
Method in brief: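 CHO-K1 cells expressing nuclear EA and GR-ED fragments of b-gal; compounds titrated up to 46 uM final, 2 h at 37 C. GR nuclear translocation read as complemented b-gal luminescence after 1 h RT detection.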

[4] = molecular target: Mitogen-activated protein kinase 10 (Mus musculus) (UniProt Q61831); assay: JNK3 AlphaScreen Assay (AID 530; active means well fitted curve in either direction with a large enough effect, not every such curve was filed as active;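 further: kinase came from lysate of stimulated human HepG2 cells; signal reports phosphorylation of biotinylated GST-cJun 1-79 at Ser73 with 10 µM ATP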)
Method in brief: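 Activity was read by AlphaScreen after JNK3-containing HepG2 lysate (cytokine pre-activated) phosphorylated biotinylated GST-cJun with 10 uM ATP at room temperature. Phospho-Ser73 cJun antibody with Protein-A acceptor beads provided detection.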

[5] = molecular target: 3',5'-cyclic-AMP phosphodiesterase 4B (Homo sapiens) (UniProt Q07343); assay: qHTS Assay for Inhibitors of PDE-IV (AID 607; active means well fitted activation curve with a large enough effect in the main read-out, with a control signal flat, not every such curve was filed as active)
3',5'-cyclic-AMP phosphodiesterase 4B (Homo sapiens), sequence (Q07343 whole entry, looked up): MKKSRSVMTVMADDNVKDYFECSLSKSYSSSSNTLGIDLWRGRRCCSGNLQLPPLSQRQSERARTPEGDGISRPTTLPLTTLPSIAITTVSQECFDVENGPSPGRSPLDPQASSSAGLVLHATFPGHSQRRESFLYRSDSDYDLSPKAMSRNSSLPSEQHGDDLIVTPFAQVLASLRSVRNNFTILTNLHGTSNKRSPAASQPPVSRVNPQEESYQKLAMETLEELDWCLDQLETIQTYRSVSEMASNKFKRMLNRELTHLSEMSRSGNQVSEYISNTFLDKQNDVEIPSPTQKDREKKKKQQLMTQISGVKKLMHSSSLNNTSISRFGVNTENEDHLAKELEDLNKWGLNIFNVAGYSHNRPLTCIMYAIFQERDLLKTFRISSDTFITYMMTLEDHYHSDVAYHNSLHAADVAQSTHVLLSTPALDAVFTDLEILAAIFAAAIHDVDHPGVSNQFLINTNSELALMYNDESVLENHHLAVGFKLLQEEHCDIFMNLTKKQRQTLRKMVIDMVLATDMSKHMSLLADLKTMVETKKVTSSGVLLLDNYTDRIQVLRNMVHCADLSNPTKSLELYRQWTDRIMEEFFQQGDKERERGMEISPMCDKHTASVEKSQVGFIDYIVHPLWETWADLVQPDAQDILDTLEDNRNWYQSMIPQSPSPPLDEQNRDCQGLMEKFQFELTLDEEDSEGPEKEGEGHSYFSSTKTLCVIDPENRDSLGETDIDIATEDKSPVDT
Method in brief: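 Cell-based read-out of cAMP via a modified cyclic nucleotide-gated channel and membrane potential dye (535/590 nm) in HEK293 cells expressing PDE4 endogenously. Compounds tested up to 22.9 uM final; 100 uM RO 20-1724 reference.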

[6] = molecular target: Ubiquitin carboxyl-terminal hydrolase 1 (Homo sapiens) (UniProt O94782); assay: Inhibitors of USP1/UAF1: Pilot qHTS (AID 504865);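 further: rhodamine fluorescence freed from ubiquitin-rhodamine substrate followed over time; top concentration of the series differs between compounds; nearly all actives have a fitted effect of over 35% in size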
Ubiquitin carboxyl-terminal hydrolase 1 (Homo sapiens), sequence (O94782 whole entry, looked up): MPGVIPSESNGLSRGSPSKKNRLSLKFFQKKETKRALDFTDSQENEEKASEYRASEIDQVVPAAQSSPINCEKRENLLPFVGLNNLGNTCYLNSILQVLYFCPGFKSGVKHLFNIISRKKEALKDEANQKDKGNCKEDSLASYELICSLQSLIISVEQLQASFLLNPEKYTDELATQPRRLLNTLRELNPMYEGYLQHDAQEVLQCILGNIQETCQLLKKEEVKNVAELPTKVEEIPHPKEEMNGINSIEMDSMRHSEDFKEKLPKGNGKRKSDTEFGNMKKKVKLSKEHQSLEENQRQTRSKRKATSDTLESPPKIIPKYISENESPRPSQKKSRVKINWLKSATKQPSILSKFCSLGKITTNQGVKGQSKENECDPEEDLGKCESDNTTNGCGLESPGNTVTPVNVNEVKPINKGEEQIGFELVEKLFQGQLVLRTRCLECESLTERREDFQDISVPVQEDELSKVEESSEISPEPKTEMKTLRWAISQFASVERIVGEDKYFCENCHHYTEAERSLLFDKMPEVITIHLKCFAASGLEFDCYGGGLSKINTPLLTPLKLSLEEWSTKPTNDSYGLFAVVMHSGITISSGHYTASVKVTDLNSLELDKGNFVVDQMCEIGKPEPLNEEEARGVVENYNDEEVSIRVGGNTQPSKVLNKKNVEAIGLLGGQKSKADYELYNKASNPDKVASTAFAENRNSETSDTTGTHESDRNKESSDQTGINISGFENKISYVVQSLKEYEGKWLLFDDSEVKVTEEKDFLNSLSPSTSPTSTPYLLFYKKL
Method in brief: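 Enzyme-free wells gave the negative control, while test wells held 1nM USP1/UAF1 preincubated with compound for 15 min at room temperature. Ub-Rho at 150nM final started the reaction, and fluorescence at 480/540 nm was recorded kinetically.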

[7] = molecular target: DNA dC->dU-editing enzyme APOBEC-3G (Homo sapiens) (UniProt Q9HC16); assay: qHTS for inhibitors of Vif-A3G interactions: Validation (AID 588379)
DNA dC->dU-editing enzyme APOBEC-3G (Homo sapiens), sequence (Q9HC16 whole entry, looked up): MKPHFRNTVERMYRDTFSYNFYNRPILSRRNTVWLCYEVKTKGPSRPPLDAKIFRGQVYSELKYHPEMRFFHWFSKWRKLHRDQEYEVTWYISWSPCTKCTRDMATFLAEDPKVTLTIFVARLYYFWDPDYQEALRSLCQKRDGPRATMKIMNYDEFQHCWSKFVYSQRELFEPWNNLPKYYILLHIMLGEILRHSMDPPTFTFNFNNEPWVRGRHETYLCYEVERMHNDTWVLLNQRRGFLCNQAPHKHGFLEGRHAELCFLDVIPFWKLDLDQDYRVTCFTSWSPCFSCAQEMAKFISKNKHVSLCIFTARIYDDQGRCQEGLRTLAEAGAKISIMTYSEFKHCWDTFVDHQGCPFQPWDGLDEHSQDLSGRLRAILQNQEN
Method in brief: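 Yellow fluorescence (Ex 488, Em 500-530) of Vif-coexpressing HeLa A3G-eYFP cells, scanned by Acumen cytometer, reports blocked A3G degradation. Cells plated at 700/well overnight at 37 deg C before compound addition, then a further overnight compound incubation at 37 deg C.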

[8] = test system: Zika virus NS2B-NS3 protease; assay: Primary screen GU AMC qHTS for Zika virus inhibitors (AID 1347154); further: nearly all actives have a fitted effect of over 70% in size
Method in brief: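 Unlinked Zika NS2B hydrophilic domain–NS3 protease complex at 25 nM in 10 mM Tris-HCl pH 8.0, 0.01% Tween 20, with an AMC peptide substrate. Fluorescence change (340/450 nm) over 15 min at room temperature, normalized to controls, fitted to 4-parameter Hill.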

[9] = molecular target: N-terminal Xaa-Pro-Lys N-methyltransferase 1 (Homo sapiens) (UniProt Q9BV86); assay: Confirmatory qHTS for Inhibitors of N-terminal methyltransferase 1 (NTMT1): MTaseGlo Assay (AID 1645874);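 further: luminescence from SAH made as NTMT1 methylates SPKRIA peptide using SAM; nearly all actives have a fitted effect of over 65% in size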
Method in brief: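 MTase-Glo luminescence measured SAH formed by 125 nM NTMT1 from 100 uM SAM and 1 uM SPKRIA peptide over 30 min at room temperature, following 15 min compound preincubation. Percent inhibition against no-enzyme and DMSO controls gave 4-parameter Hill fits.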

[10] = Primary qHTS for inhibitors of nuclear receptor binding SET domain protein 2 (NSD2) in an isogenic RCH-ACV NSD2 p.E1099K mutant (9B) (AID 1645876); further: potency means the concentration at half of the fitted maximal effect; nearly all actives have a fitted effect of over 70% in size
[11] = Primary qHTS for inhibitors of nuclear receptor binding SET domain protein 2 (NSD2) in an RCH-ACV wild type WT cells (2C) (AID 1645877); further: potency means the concentration at half of the fitted maximal effect; nearly all actives have a fitted effect of over 70% in size
[12] = molecular target: Glutathione peroxidase 1 (Homo sapiens) (UniProt P07203); assay: Primary qHTS Assay for Inhibitors of Recombinant Selenoprotein Glutathione Peroxidase 1 (GPX1) (AID 1845191); further: nearly all actives have a fitted effect of over 65% in size
Glutathione peroxidase 1 (Homo sapiens), sequence (P07203 whole entry, looked up): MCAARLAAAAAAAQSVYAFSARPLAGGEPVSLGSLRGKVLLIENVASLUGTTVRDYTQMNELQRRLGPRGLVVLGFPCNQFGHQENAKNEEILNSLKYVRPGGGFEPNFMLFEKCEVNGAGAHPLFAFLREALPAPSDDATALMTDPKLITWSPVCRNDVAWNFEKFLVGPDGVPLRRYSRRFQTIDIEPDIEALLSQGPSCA
Method in brief: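 GR-coupled readout: NADPH consumption tracked by fluorescence, ex 340/em 450 nm, at t=0 and after 15 min at RT. Final mix 10 nM GPX1, 1 mM GSH, 0.5 mM CHP, 0.5 mM NADPH, 100 nM GR, 0.01% BSA, following 30 min enzyme–compound preincubation.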

[13] = molecular target: Phospholipid hydroperoxide glutathione peroxidase GPX4 (Homo sapiens) (UniProt P36969); assay: Primary qHTS Assay for Inhibitors of Recombinant Selenoprotein Glutathione Peroxidase 4 (GPX4) (AID 1845192); details: outcome: dose series up to 50 µM unless noted; further: nearly all actives have a fitted effect of over 65% in size
Phospholipid hydroperoxide glutathione peroxidase GPX4 (Homo sapiens), sequence (P36969 whole entry, looked up): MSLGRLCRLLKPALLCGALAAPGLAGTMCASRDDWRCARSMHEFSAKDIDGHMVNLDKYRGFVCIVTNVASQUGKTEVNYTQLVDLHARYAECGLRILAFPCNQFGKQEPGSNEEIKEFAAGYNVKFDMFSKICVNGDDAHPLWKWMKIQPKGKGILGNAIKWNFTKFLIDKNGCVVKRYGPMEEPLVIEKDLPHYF
Method in brief: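 Steps: GPX4 plus compound, 30 min RT; add GR/GSH/NADPH master mix; start with cumene hydroperoxide; read 340/450 nm fluorescence at 0 and 15 min. Finals were 200 nM GPX4, 1 mM GSH, 0.5 mM CHP, 0.5 mM NADPH, 100 nM GR.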

[14] = qHTS drug screen for cell cycle checkpoint inhibitors in PARPi-resistant BRCA-mutant ovarian cancer cell lines. (AID 1963452; calls by dose curve); details: PEO1/OlaR viability, CellTiter-Glo luminescence, 96 h, stronger effect = lower value
Method in brief: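 PEO1, PEO4 and PEO1/OlaR ovarian cancer cells, 600 per well, exposed 96 h at 37C to a dilution series. Viability read by CellTiter-Glo luminescence, normalized to DMSO and empty wells; activity summarized as Z-AUC.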

[15] = AP1 Signaling Pathway (AID 357; active means well fitted curve in either direction with a large enough effect, not every such curve was filed as active;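 further: ME-180 reporter cells stimulated with EGF at its EC50 level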); details: ME-180 AP-1-bla reporter, EGF-induced, beta-lactamase ratio, 5 h; at 38 µM (top of the series)
Method in brief: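 A ratiometric CCF4 readout (405 nm excitation; 460 and 530 nm emission) quantified AP-1-driven beta-lactamase in ME-180 cells after 5 h with compound and EC50 EGF; AC50 values were derived for activators and inhibitors.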

[16] = NFAT Signaling Pathway (AID 444; active means well fitted curve in either direction with a large enough effect, not every such curve was filed as active;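 further: carbachol stimulus at about its EC50 of 1 µM final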); details: Jurkat NFAT-bla M1, carbachol, beta-lactamase ratio, 5 h; at 38 µM (top of the series)
Method in brief: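 Jurkat cells with NFAT-driven β-lactamase reporter and co-expressed M1 receptor, stimulated with carbachol (final 1 uM, ~EC50), compound titration, 5 h at 37 °C. CCF4 loaded 1 h at RT; 460/530 nm ratio gave %activity and AC50.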

[17] = Stat Signaling Pathway (AID 446; active means well fitted curve in either direction with a large enough effect, not every such curve was filed as active;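 further: ME-180 cervical cancer cells given 40 pM IL-6 alongside compound; SIE-controlled beta-lactamase reporter measured as 460/530 nm FRET emission ratio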); details: ME-180 (cervical carcinoma) SIE beta-lactamase reporter, IL-6 stimulated, 5 h; at 38 µM (top of the series)
Method in brief: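 FRET read-out (405 nm excitation, 460/530 nm emission) of a beta-lactamase reporter under a STAT-inducible element in ME-180 cervical carcinoma cells. Cells with compound receive 40 pM IL-6 for 5 h. Values are normalised to AC90 stimulation and AC90 JAK-inhibitor controls.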

[18] = molecular target: Guanine nucleotide-binding protein G(i) subunit alpha-1 (Homo sapiens) (UniProt P63096); assay: qHTS Assay for Inhibitors of RGS12 GoLoco Motif Activity (Green Fluorophore) (AID 879);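 further: negative values mean loss of peptide binding seen as reduced polarization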
Guanine nucleotide-binding protein G(i) subunit alpha-1 (Homo sapiens), sequence (P63096 whole entry, looked up): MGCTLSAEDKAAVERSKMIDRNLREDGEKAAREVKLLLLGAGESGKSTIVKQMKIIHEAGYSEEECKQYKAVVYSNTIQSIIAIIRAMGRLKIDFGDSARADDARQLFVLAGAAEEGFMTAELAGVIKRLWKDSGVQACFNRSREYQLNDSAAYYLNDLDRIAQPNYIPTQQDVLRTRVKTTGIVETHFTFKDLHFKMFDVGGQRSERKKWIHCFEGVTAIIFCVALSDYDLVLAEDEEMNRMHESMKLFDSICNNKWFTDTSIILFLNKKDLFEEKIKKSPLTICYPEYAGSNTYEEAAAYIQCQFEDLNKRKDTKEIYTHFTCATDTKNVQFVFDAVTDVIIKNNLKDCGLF
Method in brief: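 A drop in FITC polarization marked displacement of the FITC-tagged RGS12 GoLoco peptide (10 nM) from Gαi1 (50 nM). Compounds were incubated 10 min at room temperature in Tris pH 7.5 buffer containing 150 mM NaCl, 0.1 mM GDP and 0.05% NP40; unlabeled peptide titration served as control.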

[19] = qHTS Assay for Identification of Small Molecule Agonists for Thrombopoietin (TPO) Signaling Pathway (AID 917)
Method in brief: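 Human TPO receptor–transfected Ba/F3 cells (murine, IL-3-dependent) in IL-3-deficient medium; compounds plus TPO at EC50, 26 pM final; 24 hrs, 37 C; GpIIb-luciferase luminescence after 10 min RT detection.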

[20] = molecular target: Pyruvate kinase (Leishmania mexicana) (UniProt Q27686); assay: qHTS Validation Assay for Inhibitors of Leishmania Mexicana Pyruvate Kinase (AID 945)
Pyruvate kinase (Leishmania mexicana), sequence (Q27686 2-499 E452W): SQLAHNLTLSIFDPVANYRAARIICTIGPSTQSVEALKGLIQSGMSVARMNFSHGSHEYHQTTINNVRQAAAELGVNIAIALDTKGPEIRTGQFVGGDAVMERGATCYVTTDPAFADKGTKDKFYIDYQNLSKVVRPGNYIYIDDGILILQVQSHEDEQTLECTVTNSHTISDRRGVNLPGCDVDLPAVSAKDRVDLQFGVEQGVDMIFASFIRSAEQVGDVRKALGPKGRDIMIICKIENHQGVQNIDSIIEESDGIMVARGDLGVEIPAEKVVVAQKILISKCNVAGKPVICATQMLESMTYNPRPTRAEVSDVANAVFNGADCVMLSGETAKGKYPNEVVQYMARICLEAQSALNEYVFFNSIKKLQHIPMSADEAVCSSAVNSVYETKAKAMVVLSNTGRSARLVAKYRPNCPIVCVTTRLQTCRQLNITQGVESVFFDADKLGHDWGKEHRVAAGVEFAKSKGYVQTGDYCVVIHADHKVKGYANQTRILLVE
Method in brief: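 Luminescent ATP detection (PKLight) after a 1 h room-temperature reaction of 0.2 nM LmPYK E451W mutant with 0.5 mM PEP and 0.1 mM ADP at pH 7.2. Activity is normalized to DMSO-only control wells.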

[21] = molecular target: Pyruvate kinase PKM (Homo sapiens) (UniProt P14618); assay: qHTS Assay for Activators of Human Muscle Pyruvate Kinase (AID 954; active means well fitted curve in the direction sought with a large enough effect, not every such curve was filed as active)
Method in brief: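 ATP production by PKM2 detected via luciferase luminescence after 1 h room-temperature reaction (0.1 nM enzyme, PEP at Km 0.5 mM, ADP 0.1 mM, pH 7.2 imidazole buffer). Inhibition scaled to no-enzyme control; activation referenced to 0.3 nM enzyme wells.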

[22] = molecular target: Alpha-galactosidase A (Homo sapiens) (UniProt P06280); assay: Counterscreen for Glucocerebrosidase Inhibitors: qHTS Assay for Human alpha-Galactosidase at pH 4.5 (AID 992)
Alpha-galactosidase A (Homo sapiens), sequence (P06280 whole entry, looked up): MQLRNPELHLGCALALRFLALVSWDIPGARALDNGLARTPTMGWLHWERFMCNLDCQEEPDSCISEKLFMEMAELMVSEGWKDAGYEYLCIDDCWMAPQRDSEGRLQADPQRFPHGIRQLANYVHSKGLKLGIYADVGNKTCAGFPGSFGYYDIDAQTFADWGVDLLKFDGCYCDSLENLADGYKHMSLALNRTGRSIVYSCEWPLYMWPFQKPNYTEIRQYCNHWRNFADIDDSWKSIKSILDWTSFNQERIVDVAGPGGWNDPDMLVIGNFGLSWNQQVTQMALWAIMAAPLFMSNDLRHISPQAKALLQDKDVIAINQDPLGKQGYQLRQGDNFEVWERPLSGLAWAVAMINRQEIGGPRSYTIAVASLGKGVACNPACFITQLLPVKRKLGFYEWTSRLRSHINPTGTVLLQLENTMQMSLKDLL
Method in brief: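 Fluorogenic 1536-well qHTS at pH 4.5 (citrate, Tween-20): 2 nM enzyme, 80 uM 4-MU-alpha-galactoside, 20 min room temperature, NaOH/glycine stop. Titration 0.7 nM to 77 uM, data normalized to no-enzyme and full-activity controls, Hill-fitted AC50.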

[23] = molecular target: alpha-glucosidase (Oryza sativa, rice) (UniProt Q653V4); assay: Counterscreen for Glucocerebrosidase Inhibitors: qHTS Assay for Rice alpha-Glucosidase at pH 5.0 (AID 997)
Method in brief: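 Endpoint fluorogenic assay at pH 5.0: compounds (0.7 nM to 77 uM) titrated against 4 nM rice enzyme and 400 uM 4-MU-alpha-glucoside for 20 min at room temperature; NaOH/glycine stop, read ex 365/em 440 nm, Hill-fitted AC50.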

For `OC[C@@H]1O[C@@H](n2cnc3c(NC4CCCC4)ncnc32)[C@H](O)[C@H]1O`, the Potency [1] was “inactive”, the Potency [2] was > 46 µM (inactive) and the Potency [3] was > 46 µM (inactive). The Potency [4] was “inactive”, the Potency [5] was “inactive” and the Potency [6] was “inactive”. For the same compound, the Potency [7] was “inactive” and the Potency [8] was “inactive”.
With `CC(=O)C1CCC2C3CCC4=CC(=O)CCC4(C)C3CCC12C` (stereo not drawn) the Potency [8] was “inactive”, the Potency [9] was “inactive” and the Potency [10] was 20.9 µM (active). For the same compound, the Potency [11] was 18.6 µM (active), the Potency [12] was “inactive” and the Potency [13] was “inactive”. For the same compound, the Z-AUC [14] was -0.653 (inactive), the Z-AUC ([14]; measured here: PEO1 parental Z-AUC) was -0.604 and the Z-AUC ([14]; measured here: PEO4 Z-AUC) was -0.267.
With `N=C(N)SCCc1ccc(OCc2ccc([N+](=O)[O-])cc2)cc1` the Potency [1] was 31.6 µM (active), the Potency [2] was > 46 µM (inactive) and the Potency [3] was > 46 µM (inactive). For the same compound, the Potency [4] was “inactive”, the Potency [5] was “inactive” and the Potency [6] was “inactive”. For the same compound, the Potency [7] was “inactive” and the Potency [8] was “inactive”.
For `OC[C@H]1O[C@H](n2cnc3c(NC4CCCC4)nc(Cl)nc32)[C@@H](O)[C@@H]1O`, the Potency [1] was 39.8 µM (active), the Potency [2] was > 46 µM (inactive) and the Potency [3] was > 46 µM (inactive). The Potency [4] was “inactive”, the Potency [5] was “inactive” and the Potency [7] was “inactive”. For the same compound, the Potency [8] was “inactive”.
For `N[C@@H](Cn1ccc(=O)n(Cc2ccccc2C(=O)O)c1=O)C(=O)O`, the Potency [1] was “inactive”, the Potency [2] was > 46 µM (inactive) and the Potency [3] was > 46 µM (inactive). For the same compound, the Potency [4] was “inactive”, the Potency [5] was “inactive” and the Potency [6] was “inactive”. For the same compound, the Potency [7] was “inactive” and the Potency [8] was “inactive”.
With `O=C(NC[C@H]1CCCCN1)c1cc(OCC(F)(F)F)ccc1OCC(F)(F)F` the activity change, negative = inhibition [15] was 4.16% (inactive), the activity change, negative = inhibition [16] was -11% (inactive) and the activity, negative = inhibition [17] was -13.8% (inactive). The Potency [4] was “inactive”, the Potency [5] was “inactive” and the outcome [18] was “inactive”. The Potency [19] was “inactive”, the Potency [20] was “inactive” and the outcome [21] was “inactive”. The outcome [22] was “inactive”, the outcome [23] was “inactive” and the Potency [7] was “inactive”. For the same compound, the Potency [8] was “inactive”.

From PubChem BioAssay (NCATS)
